Compound activity from PubChem.
This is one part of a sample in which hits are shown more often than they occur.
hDAT+cocaine: changed hDAT dopamine uptake under cocaine IC80, either direction, primary screen, cocaine antagonist project, cell-based, LLC-PK1 hDAT, [14C]-dopamine uptake, MLSMR | Sodium-dependent dopamine transporter (Homo sapiens), Q01959 | LLC-PK1 hDAT cells, [14C]-dopamine uptake with cocaine IC80; actives deviate in either direction | B-score at 10 µM | 1.3% of 110,000 active;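 active = Z score or B-score, a plate-position-corrected score, falls beyond the plate's 99.7% confidence bounds, in either direction; inactive = both scores lie inside the 99.7% bounds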;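 note: scored against the spread of the other compound wells on the same plate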
EphB4 antag: EphB4-ephrin-B2 interaction antagonists, primary screen, biochemical, TNYL-RAW peptide probe, fluorescence polarization. EphB4 LBD / TNYL-RAW-Alexa532 peptide. inhibition, % at 7 µM. Ephrin type-B receptor 4 (Homo sapiens), P54760. 0.15% of 97,000 active;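 active = inhibition above the screen-wide mean inhibition plus 3 SD, cut at about 15% in these data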;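 note: 0% = DMSO wells and 100% = excess unlabeled TNYL-RAW peptide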
D1 allo mod: D1 CRE-luciferase signal change, two-sided – cell-based, HEK293 D1, dopamine EC30, D1 allosteric modulator project, primary screen; dopamine EC30 potentiation; actives deviate in either direction; B-score at 10 µM; 5.9% of 58,000 active;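 active = luminescence count or its row- and column-corrected plate score outside the 99.7% band of the plate's sample wells, on either side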
Target sequence (P21728 whole entry, looked up): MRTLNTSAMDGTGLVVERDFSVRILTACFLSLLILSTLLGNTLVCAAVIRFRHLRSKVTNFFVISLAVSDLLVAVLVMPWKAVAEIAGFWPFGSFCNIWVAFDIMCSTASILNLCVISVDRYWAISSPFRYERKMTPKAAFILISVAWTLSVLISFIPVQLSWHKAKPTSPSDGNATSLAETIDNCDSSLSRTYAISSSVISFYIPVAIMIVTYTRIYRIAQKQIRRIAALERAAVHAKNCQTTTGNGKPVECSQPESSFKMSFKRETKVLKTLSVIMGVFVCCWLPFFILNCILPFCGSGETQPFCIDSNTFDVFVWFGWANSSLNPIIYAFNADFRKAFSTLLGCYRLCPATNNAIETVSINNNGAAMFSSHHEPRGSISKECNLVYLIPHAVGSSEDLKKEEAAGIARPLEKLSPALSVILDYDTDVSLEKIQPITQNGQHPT
An asterisk follows results filed as active; . = no result given.

SMILES | hDAT+cocaine | EphB4 antag | D1 allo mod
CCOc1ccc(OCC)c(NC(=O)CN(c2ccc(C)cc2)S(=O)(=O)c2c(C)noc2C)c1 | -0.382 | 7.8 | 4.65*
Cc1cn(C(=O)c2cccc(Br)c2)c(C)n1 | -0.765 | 0.9 | 7.98*
O=C(CCN1CCc2ccccc2C1)Nc1ccc(F)cc1 | 0.843 | 0.4 | 0.934
O=c1cc(-c2ccccc2)[nH]n1-c1ccc([N+](=O)[O-])cc1 | -2.48* | 2.7 | .
Brc1cnn(-c2nc(N3CCOCC3)nc(N3CCOCC3)n2)c1 | . | . | 3.56*
Cc1nc(CN2CCN(C(=O)c3ccc(C(C)(C)C)cc3)CC2)cs1 | 0.898 | 1.4 | .
O=C(CN(c1ccccc1)S(=O)(=O)c1ccccc1[N+](=O)[O-])NN=C1CCCCCCC1 | 1.22 | -11.8 | .
Cc1ccc2c(COC(=O)C3=COCCO3)cc(=O)oc2c1 | -0.185 | 1.9 | -4.83*
O=c1[nH]c(NCCO)nc2c1C1(CCCC1)Cc1ccccc1-2 | 0.0771 | -5.4 | .
C=CCNC(=O)c1onc(CSc2cccc(OC)c2)c1C(=O)NCC=C | 0.506 | . | .
Cc1nn(C)cc1/C=N/O | -0.323 | 6.4 | -0.602
COc1ccc(/C=N/NC(=O)c2ccc3ccccc3c2)cc1OS(=O)(=O)c1ccc(NC(C)=O)cc1 | 0.945 | -12.4 | .
CCn1c(N2CCN(C(=O)NC3CCCCC3)CC2)nc2ccccc21 | 0.0802 | 1.4 | .
COCc1cc(=O)[nH]c2cc(NC(=O)C3CC3)c(C)cc12 | -0.59 | -6.0 | .
O=C(NCc1nc2ccccc2[nH]1)C1=C[C@H](C2CC2)C[C@H](OCCCCO)O1 | 0.0622 | . | .
COc1cccc(Cn2nnc(C(=O)NCc3ccc(F)cc3)c2N)c1 | -0.0106 | -5.3 | 1.29
Cc1ccc(Cn2c(SCCN3CCCCC3)nc3c2c(=O)n(C)c(=O)n3C)cc1 | 1.16 | 16.3* | 1.18
CCOC(=O)CCCSc1nc2sc3c(c2c(=O)[nH]1)CCC3 | 0.0158 | -5.6 | .
CC(C)n1cnc2c(Nc3ccc(C(=O)O)cc3)nc(Cl)nc21 | -3.99* | . | .
Cc1nc(NC(C)C)c2cnn(CCc3ccccc3)c2n1 | -1.85 | 9.4 | .
CC(C)C(=O)Nc1ccnc(-c2cccnc2)n1 | -0.19 | -2.7 | .
CCN1CCN(C(c2cccs2)C(C)NC(=O)c2ccco2)CC1 (centres undefined) | -0.652 | 6.8 | -1.36*
COc1ccc(CCN2C(=O)C3C4C=CC(C3C2=O)C2C(=O)N(CCc3ccc(OC)c(OC)c3)C(=O)C42)cc1OC (centres undefined) | 0.0646 | 7.2 | .
COc1ccc(Br)cc1-c1noc(-c2ccccc2)n1 | 0.126 | 4.0 | 0.969
CCN1CCN(c2cc(C)c3cc(NC(=O)Cc4ccc(OC)c(OC)c4)ccc3n2)CC1 | 3.09* | . | 0.201
SMILES | hDAT+cocaine | EphB4 antag | D1 allo mod
CCCCCCCCCC(=O)N/N=C/c1ccc(C)s1 | 0.937 | -3.9 | .
O=C(NCc1ccco1)c1nnc(Cc2ccc(Cl)cc2)o1 | 2.58* | 5.7 | .
CC[C@@H](C)[C@@H](C(=O)N1CCN(C(=O)OC(C)(C)C)CC1)n1cc(CCCCNC(=O)OC(C)(C)C)nn1 | 1.86 | . | .
Cn1c(Cn2c(=O)sc3ccccc32)nnc1SCC(=O)Nc1ccc2c(c1)OCO2 | -0.761 | . | 0.721
Oc1ccc(N2CCN(C(c3ccccn3)c3nnnn3C3CCCC3)CC2)cc1 (centres undefined) | -0.0392 | -6.7 | .
CC(=O)Nc1ccc(Oc2ncccn2)c(Cl)c1 | -0.478 | -2.6 | .
NC(=O)CNC(=O)[C@@H]1CC2(CC(c3ccc(Cl)cc3)=NO2)CN1C(=O)c1ccccc1 (some centres undefined) | -1.23 | 2.7 | .
CC(C)NC(=O)c1onc(CSc2cccc(F)c2)c1C(=O)O | 0.937 | 7.2 | .
N#Cc1ccccc1Sc1ccccc1C(=O)OCc1nnc(-c2ccccc2)o1 | 2.53* | -1.3 | -0.598
Cc1cccc(N2CCN(C(=O)c3ccc4ncsc4c3)CC2)c1C | 2.46* | -0.1 | .
CCN1CCN(c2cc(C)c3cc(NC(=O)c4cnccn4)ccc3n2)CC1 | -0.277 | . | -0.353
CCc1nnc(NC(=O)CSc2nnc3scc(-c4ccc(C)cc4)n23)s1 | 0.298 | 0.1 | 0.237
Cc1cc(Cl)ccc1NC(=S)NCCC(c1ccccc1)c1ccccc1 | 1.32 | -0.3 | .
O=C(Nc1ccc(S(=O)(=O)N2CCN(Cc3ccccc3)CC2)cc1)c1cnccn1 | -0.669 | -3.4 | -1.7
O=C(NCCCN1CCOCC1)c1onc(CSc2ccc(F)c(F)c2)c1C(=O)NCCCN1CCOCC1 | -0.0852 | . | .
CCOC(=O)C1CN(S(=O)(=O)c2ccc(OC)cc2)c2cc(S(=O)(=O)CC)ccc2O1 (centres undefined) | -7.93* | -0.8 | .
O=C(N1CCN=C1SCc1cccnc1)C12CC3CC(CC(C3)C1)C2 | -0.0243 | 2.5 | 0.053
O=C(NCc1cccnc1)NC1(C(F)(F)F)Oc2ccc(Cl)cc2O1 (centres undefined) | -7.42* | 1.8 | .
CCOc1ccc(NC(=O)C(C)SC(N)=O)cc1 (centres undefined) | -0.155 | -5.5 | -2.64*
Cc1ccc(C(=O)c2coc3ccc(O)c(CN4CCN(C)CC4)c23)cc1 | -0.0111 | 1.2 | -3.08*
COCCNC(=O)CCCCCNS(=O)(=O)c1ccc(C)cc1 | 1.53 | -0.2 | -0.867
Cc1ccccc1Cn1ccc(NC(=O)CCSc2nc(-c3ccco3)cc(C(F)(F)F)n2)n1 | 0.141 | 1.1 | -0.28
Clc1ccccc1-c1nc(-c2cccnc2)no1 | 1.7 | 5.8 | -1.53*
COc1ccc(C2(C(N)=O)CCCCC2)cc1OC | -1.86 | -0.4 | 8.46*
COc1ccccc1CNC(=O)/C=C/c1cc2c(cc1Br)OCO2 | -0.284 | -14.8 | .
SMILES | hDAT+cocaine | EphB4 antag | D1 allo mod
COc1ccc(S(=O)(=O)n2nc(OCc3cccs3)cc2N)cc1 | -0.485 | . | .
Cc1cc(C)c2c(n1)sc1c(N3CCOCC3)ncnc12 | . | -6.2 | 2.83*
CCN(CC)S(=O)(=O)c1ccc(C(=O)Nc2cccc(C)c2)cc1 | 0.636 | 1.3 | .
O=C(Nc1cc(S(=O)(=O)N2CCOCC2)ccc1Cl)C(=O)c1c(-c2ccccc2)cc2ccccn12 | 1.35 | 2.5 | .
O=S1(=O)C=C(SCCN2CCCCC2)c2ccccc21 | -0.0528 | -3.0 | 0.103
C/C(=N\NC(=O)C1CCCN(S(=O)(=O)c2ccccc2)C1)c1cccnc1 (centres undefined) | 2.39* | -1.7 | .
CCO[C@H]1OC(C(=O)NCc2nc3ccccc3[nH]2)=C[C@@H](c2ccccc2)[C@@H]1CCCO | -0.458 | . | .
COc1ccccc1CCNC(=O)c1cnn2c(C(F)F)cc(C)nc12 | -0.0482 | . | .
CC(NC(=O)C(=O)NN=C1CCCCCCCCCCC1)c1ccccc1 (centres undefined) | -1.21 | 8.5 | .
CCN(CC(=O)NCc1cccs1)S(=O)(=O)c1cccc(C(C)=O)c1 | -7.46* | 6.2 | 0.0142
CCn1c(N2CCN(CC(=O)Nc3cccc(C)c3C)CC2)nc2ccccc21 | 1.25 | 0.1 | 0.00475
CC(C)C(=O)N1CCC2(CC1)Oc1ccc(Cl)cc1C(=O)C21CC(c2cccnc2)=NO1 (centres undefined) | 0.656 | . | .
COCCn1c(C)cc(C(=O)CSc2nnc3ccccn23)c1C | 0.000571 | -6.6 | -7.25*
CC(CNC(=O)c1cc(Cl)ccc1[N+](=O)[O-])NC(=O)c1cc(Cl)ccc1[N+](=O)[O-] (centres undefined) | 1.32 | -2.8 | .
